Compounds with a hit are over-represented: about 1.7% of the library has one in this group of screens.
LYPLA1 inh: blocks human lysophospholipase 1, a PME1 counter-screen | inhibition, % at 5.9 µM | actives 0.16% (n = 320,000) | AID 2174 | recombinant LYPLA1, FP-Rh probe fluorescence polarization | O75608;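 active = inhibition above the mean of all tested compounds plus 3 SD, set per campaign, cut at about 14% in these data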;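 note: inhibitors block serine hydrolase probe labeling of LYPLA1 so polarization falls; 0% = enzyme with DMSO and 100% = wells lacking LYPLA1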
PREPL inhibitor: inhibits the human prolyl oligopeptidase-like enzyme | Q4J6C6 | recombinant PREPL, fluorescence polarization activity-based probe | inhibition, % at 5.96 µM | actives 0.68% (n = 320,000) | AID 2751; in the data active = inhibition above about 43%;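 note: 0% = enzyme with DMSO and 100% = wells lacking enzyme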
Target sequence (Q4J6C6 whole entry, looked up): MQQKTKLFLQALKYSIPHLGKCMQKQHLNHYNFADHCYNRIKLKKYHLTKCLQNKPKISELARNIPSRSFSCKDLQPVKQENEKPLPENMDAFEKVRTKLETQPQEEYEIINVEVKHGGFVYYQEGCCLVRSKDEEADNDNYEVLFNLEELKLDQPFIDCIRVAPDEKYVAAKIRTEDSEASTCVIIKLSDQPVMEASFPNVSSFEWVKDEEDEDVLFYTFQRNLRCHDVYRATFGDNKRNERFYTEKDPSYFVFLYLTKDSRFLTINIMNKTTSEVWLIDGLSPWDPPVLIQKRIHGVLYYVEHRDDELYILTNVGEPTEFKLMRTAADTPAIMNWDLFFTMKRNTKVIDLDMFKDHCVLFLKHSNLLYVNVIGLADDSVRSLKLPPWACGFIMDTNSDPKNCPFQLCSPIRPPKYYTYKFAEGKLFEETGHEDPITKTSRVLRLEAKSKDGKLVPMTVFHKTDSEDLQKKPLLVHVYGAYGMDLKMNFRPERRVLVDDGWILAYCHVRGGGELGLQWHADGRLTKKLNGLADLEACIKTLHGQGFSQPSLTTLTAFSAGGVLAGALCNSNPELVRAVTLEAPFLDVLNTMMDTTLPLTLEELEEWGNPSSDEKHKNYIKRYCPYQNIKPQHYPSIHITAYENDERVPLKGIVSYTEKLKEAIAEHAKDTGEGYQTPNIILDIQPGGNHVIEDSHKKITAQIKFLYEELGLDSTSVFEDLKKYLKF
p97 ATPase inh: blocks human p97 ATPase activity. recombinant p97 ATPase, Kinase-Glo ATP luminescence, 3 h. inhibition, % at 8 µM. actives 0.42% (n = 220,000); in the data active = inhibition above about 15%;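 note: 0% = DMSO vehicle and 100% = wells lacking enzyme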
LYPLA2 counter: counter-screen for PME1 inhibitors: inhibitors of human LYPLA2 | O95372 | recombinant LYPLA2, FP-Rh probe fluorescence polarization | inhibition, % at 5.9 µM | actives 0.38% (n = 320,000) | AID 2177;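 active = inhibition above the screen-wide mean plus 3 SD, limit set per campaign, cut at about 26% in these data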;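 note: 0% = LYPLA2 with DMSO and 100% = wells lacking LYPLA2 enzyme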
Rin1-Abl PPI inh: inhibitors of human Rin1-Abl protein interaction; P00519+Q13671; TR-FRET Rin1/Abl binding, biochemical; inhibition, % at 7.35 µM; actives 0.4% (n = 360,000); AID 588664; in the data active = inhibition above about 5%, passing the limit was not always enough
Hck-Nef inh: blocks Nef-activated human Hck kinase; AID 463187; P08631; inhibition, % at 20 µM; actives 0.68% (n = 220,000); Recombinant Hck-YEEI plus Nef, Z-Lyte FRET kinase assay;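 active = Hck-Nef kinase inhibition above about 50%, limit read from the data; inactive = inhibition below that limit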;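 note: 0% = DMSO with Hck plus Nef and 100% = Hck alone without Nef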
Rin1 Abl conf: confirmation of inhibitors of human Rin1-Abl interaction; inhibition, % at 7.35 µM; TR-FRET Rin1-Abl binding, purified proteins; AID 602124; actives 49% (n = 1,300); shares compounds with Rin1-Abl PPI inh
GFP quench: GFP fluorescence interference artifact. inhibition, % at 6.75 µM. AID 602125. actives 8.5% (n = 1,300). shares compounds with Rin1-Abl PPI inh. inhibitors/quenchers counterscreen;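 note: ABL1-eGFP fusion protein alone without its partner RIN1-SBP; 0% = protein with vehicle and 100% = wells lacking protein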
GFP quench DR: counter-screen for Rin1-Abl inhibitors: GFP quenchers, dose response; GFP fluorescence interference/quenching counterscreen; IC50, µM; 230 tested, under 10 active; shares compounds with Rin1-Abl PPI inh; call rule not given here;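 note: ABL1-eGFP fusion protein alone without its RIN1 binding partner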
* marks the source's active call; other numbers are inactive results; nt = no result shown. Cut-off read from the data, not from the text of the source, unless noted: active = inhibition above about 6.5%; inactive = the rest.

SMILES	LYPLA1 inh	PREPL inhibitor	p97 ATPase inh	LYPLA2 counter	Rin1-Abl PPI inh	Hck-Nef inh	Rin1 Abl conf	GFP quench	others
C=C(C)Cn1c(=O)c2c(nc3n2CCCN3Cc2ccccc2)n(C)c1=O	0	21	nt	1	3	nt	nt	nt
COc1cc(Br)cc(Br)c1OCC(=O)N/N=C/c1c(C)n(C)n(-c2ccccc2)c1=O	nt	nt	nt	nt	-1	nt	nt	nt
COc1ccc(CCNC(=O)c2ccc(NC3=NC4CS(=O)(=O)CC4S3)cc2)cc1OC (stereo not given)	2	-3	nt	-5	18*	nt	22*	-1	GFP quench DR=>68
COC(=O)c1ccc(CSc2nnc(CNC(=O)COc3ccc(Cl)cc3)o2)o1	-5	-4	-3	3	17*	0	19*	0	GFP quench DR=>68
CC1CCCC(C)N1CCCNC(=O)Cn1ncc2c3ccccc3n(C)c2c1=O (stereo not given)	3	2	nt	-2	3	nt	nt	nt
O=C(NCC(c1ccco1)N1CCCC1)c1cc2ccccc2s1 (stereo not given)	-3	13	nt	-4	2	nt	nt	nt
COc1ccc(CN2CCC(Oc3ccc(C(=O)N4CCCCC4)cc3)CC2)cc1C	-2	13	nt	3	15*	nt	10*	-3
Cc1cccn2c(=O)c3cc(C#N)c(=NC(=O)c4ccncc4)n(CCCOC(C)C)c3nc12	-3	11	5	-9	4	32	nt	nt
CCCC(=O)NC(c1ccc(OC)c(OC)c1)c1cc(Cl)c2cccnc2c1O (stereo not given)	0	12	1	1	2	5	nt	nt
CN1c2ccccc2N(C)C1(C)c1ccccc1	-1	20	2	-3	-4	11	nt	nt
O=C(CNC(=O)c1cccc(F)c1)N/N=C/c1ccc(O)c([N+](=O)[O-])c1	0	-2	-3	0	-5	1	nt	nt
O=C(CNC(=O)OCc1ccccc1)Oc1ccc2ccc(=O)oc2c1	2	10	nt	-4	1	nt	nt	nt
Cc1cc(C)c(C)c(C(=O)COC(=O)CNC(=O)CNC(=O)c2ccco2)c1C	0	18	nt	3	2	nt	nt	nt
O=c1cc(-c2ccccc2)oc2cc(O)ccc12	nt	nt	nt	nt	64*	nt	0	0
O=c1c(CO)cc(CO)cc(CO)c1O	-3	-1	6	5	31*	5	30*	13*
CCCS(=O)(=O)N1CCN(Cc2ccccc2[N+](=O)[O-])CC1	-2	2	-4	1	9.5*	14	0	0
COc1cccc(OCC(O)CN2CCOCC2)c1 (stereo not given)	-2	5	-7	-4	1	-1	nt	nt
CCN(C(=O)CN1C(=O)COc2ccc(S(=O)(=O)N3CCOCC3)cc21)c1ccc(OC)cc1	4	21	nt	9	8.2*	nt	11*	0
Cc1ccc(C(=O)NCCc2nnc3ccc(SCC(=O)N4CCCC4)nn23)cc1	-2	2	nt	-2	15*	nt	11*	-1
CCOC(=O)N1CCN(c2ncnc3c2[nH]c2ccc(OC)cc23)CC1	5	19	-6	1	-1	-21	nt	nt
CC[C@]12c3[nH]c4ccccc4c3CCN1C(=O)C(CC(=O)NCc1cccc(C(F)(F)F)c1)C[C@@H]2C(=O)N1CCN(C(=O)c2ccco2)CC1 (stereo not given in full)	nt	23	nt	nt	2	nt	nt	nt
Cc1cc(NC(=O)COC(=O)c2oc3c(ccc4ccccc43)c2C)no1	-1	-2	-2	-4	-2	5	nt	nt
Cc1c(C(=O)Nc2ccc(S(=O)(=O)Nc3ncccn3)cc2)oc2ccc(Cl)cc12	-3	-6	nt	4	-2	nt	nt	nt
Oc1c(C(c2ccccn2)N2CCCCC2)cc(Cl)c2cccnc12 (stereo not given)	-6	12	11	-1	22*	27	14*	2
Cc1ccc(NC(=S)N(CCCN2CCOCC2)Cc2cccnc2)cc1C	-4	6	1	-1	12*	23	-2	-1
SMILES	LYPLA1 inh	PREPL inhibitor	p97 ATPase inh	LYPLA2 counter	Rin1-Abl PPI inh	Hck-Nef inh	Rin1 Abl conf	GFP quench	others
O=C(c1ccco1)N1CCc2[nH]nc(-c3ccc(Cl)cc3)c2C1	1	-7	nt	3	16*	nt	1	-1
O=C(Oc1ccc(-c2nnco2)cc1)C1CCN(C(=O)c2ccc(F)cc2)CC1	-1	0	nt	-3	7	nt	nt	nt
CC[C@]12c3[nH]c4ccc(Cl)cc4c3CCN1C(=O)[C@@H](CC(=O)NCCCN(C)C)C[C@@H]2C(=O)N1CCN(C(=O)c2ccco2)CC1	nt	nt	nt	nt	22*	nt	22*	-1	GFP quench DR=>68
COc1cc(C(C)=O)ccc1OCC(=O)Nc1ccc(Cl)c(S(=O)(=O)N2CCOCC2)c1	-2	10	nt	-7	2	nt	nt	nt
Cc1ccc(NC(=O)Cn2cnc3sc(C(=O)NCCN(C)C)c(C)c3c2=O)cc1Cl	nt	nt	1	nt	nt	3	nt	nt
Cc1cccc(C(=O)N2CCCC(CCC(=O)N3CCN(c4ccccn4)CC3)C2)c1C (stereo not given)	0	12	nt	1	12*	nt	4	0
COc1ccc(C(=O)Nc2nccs2)cc1[N+](=O)[O-]	-4	4	5	-7	-2	1	nt	nt
Fc1cccc(CNc2ncnc3cc(Cl)ccc23)c1F	-3	-4	nt	-2	-2	nt	nt	nt
COc1cccc(C2=CC(c3ccc(N(C)C)cc3)n3ncnc3N2)c1 (stereo not given)	4	63*	-4	2	nt	2	nt	nt
CCN(CC(=O)Nc1ccc(OC)cc1)C(=O)Cc1cccs1	-2	4	nt	2	1	nt	nt	nt
CCOc1ccc(S(=O)(=O)N2CCN(C)CC2)c(C)c1C	2	-5	1	-4	5.8*	4	0	-1
O=C(CC1SCCNC1=O)Nc1cccc(C(F)(F)F)c1 (stereo not given)	1	-6	4	8	7.8*	1	4	0
COc1ccc(OC)c(N(CC(=O)NC2CCCCCC2)S(=O)(=O)c2ccc(C)cc2)c1	-2	2	nt	-2	2	nt	nt	nt
Cc1cccc(OCCn2c(=O)oc3ccc(C)cc32)c1	-1	-20	-9	8	5.8*	17	-1	1
N=C1/C(=C\c2ccc(OC(=O)c3ccco3)cc2)C(=O)N=C2SC=NN12	nt	nt	-5	nt	5	27	nt	nt
Cc1nnc(SCC(=O)c2ccc([N+](=O)[O-])cc2)s1	3	23	1	11	-1	18	nt	nt
CCC(=O)NC(c1ccco1)c1cc(Br)c2cccnc2c1O (stereo not given)	nt	nt	nt	nt	7.9*	nt	8.1*	4

High-throughput results as filed in PubChem.
